ChEMBL document CHEMBL3988442, “University of Dundee, Small-Polar-MMV Screening Library” (2021)
For some of these results: Entries with a potency or affinity are not part of this list.

What was measured:
Set-up in all cases: scale not given: direction of the effect not stated beside the values
[1] = molecular target: Protein translocase subunit SecA (Escherichia coli (strain K12)) (UniProt P10408); test: Assay to Identify E. coli SecA ATPase Inhibitors; format: functional; details: 30 µM
[2] = molecular target: T1, Ubiquitin-activating enzyme e1, putative (Leishmania donovani (strain BPK282A1)) (UniProt E9BSI1); test: Leishmania donovani Ubiquitin Activating Enzyme (LdE1); format: functional; details: 30 µM
T1 sequence (whole entry): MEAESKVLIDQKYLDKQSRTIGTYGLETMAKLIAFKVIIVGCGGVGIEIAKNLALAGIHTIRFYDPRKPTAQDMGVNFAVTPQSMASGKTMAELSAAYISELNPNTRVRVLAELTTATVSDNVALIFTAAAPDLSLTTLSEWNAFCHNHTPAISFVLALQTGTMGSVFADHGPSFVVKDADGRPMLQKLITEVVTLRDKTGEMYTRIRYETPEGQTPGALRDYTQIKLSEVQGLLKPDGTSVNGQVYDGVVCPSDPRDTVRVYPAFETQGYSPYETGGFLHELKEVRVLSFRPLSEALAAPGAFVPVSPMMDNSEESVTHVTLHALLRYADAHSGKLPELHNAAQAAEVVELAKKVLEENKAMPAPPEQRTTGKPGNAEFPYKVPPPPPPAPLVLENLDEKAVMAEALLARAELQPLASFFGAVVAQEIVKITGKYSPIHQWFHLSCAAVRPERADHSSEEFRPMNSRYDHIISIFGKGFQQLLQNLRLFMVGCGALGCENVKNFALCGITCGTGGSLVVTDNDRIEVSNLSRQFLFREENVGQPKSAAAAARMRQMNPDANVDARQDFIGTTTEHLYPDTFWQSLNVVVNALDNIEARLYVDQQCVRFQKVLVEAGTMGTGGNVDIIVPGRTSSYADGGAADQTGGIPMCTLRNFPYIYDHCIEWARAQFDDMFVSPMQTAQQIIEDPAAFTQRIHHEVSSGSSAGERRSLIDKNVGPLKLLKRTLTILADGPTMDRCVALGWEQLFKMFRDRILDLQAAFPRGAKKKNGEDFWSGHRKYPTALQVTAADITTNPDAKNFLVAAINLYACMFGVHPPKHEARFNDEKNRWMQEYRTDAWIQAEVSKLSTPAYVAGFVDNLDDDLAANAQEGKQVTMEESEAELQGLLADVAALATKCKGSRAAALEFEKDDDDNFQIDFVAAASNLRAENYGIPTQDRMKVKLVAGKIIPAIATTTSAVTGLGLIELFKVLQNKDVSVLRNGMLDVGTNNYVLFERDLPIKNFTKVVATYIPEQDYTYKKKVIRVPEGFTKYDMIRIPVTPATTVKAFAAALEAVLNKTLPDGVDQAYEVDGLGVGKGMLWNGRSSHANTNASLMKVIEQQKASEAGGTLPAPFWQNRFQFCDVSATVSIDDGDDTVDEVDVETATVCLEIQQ

[3] = molecular target: AMP-activated protein kinase, AMPK (Homo sapiens) (UniProt P54646+O43741+P54619+Q9UGJ0+Q9Y478+Q13131+Q9UGI9); test: AMP-dependent Kinase enzyme assay. An in vitro enzyme assay that detects ADP turnover that is directly proportional to AMPK activity. This uses naive AMPK that is activated during the assay with MK-8722; format: functional; details: 30 µM
[4] = molecular target: Sialic acid-binding Ig-like lectin 9 (Homo sapiens) (UniProt Q9Y336); test: Hs-Siglec9 ALPHAscreen SOP 20170721; details: 10 µM
Trypanosoma cruzi = test: Trypanosoma cruzi phosphomannomutase and mannose-1-phosphate guanylyltransferase assay; format: functional; details: 10 µM
[5] = molecular target: T2, Arginase-2, mitochondrial (Homo sapiens) (UniProt P78540); test: in vitro enzyme assay to detect the production of urea directly proportional to the activity of Arginase II; format: functional; details: 33.3 µM; further: in the data most compounds retested in dose-response had high values
T2 sequence (whole entry): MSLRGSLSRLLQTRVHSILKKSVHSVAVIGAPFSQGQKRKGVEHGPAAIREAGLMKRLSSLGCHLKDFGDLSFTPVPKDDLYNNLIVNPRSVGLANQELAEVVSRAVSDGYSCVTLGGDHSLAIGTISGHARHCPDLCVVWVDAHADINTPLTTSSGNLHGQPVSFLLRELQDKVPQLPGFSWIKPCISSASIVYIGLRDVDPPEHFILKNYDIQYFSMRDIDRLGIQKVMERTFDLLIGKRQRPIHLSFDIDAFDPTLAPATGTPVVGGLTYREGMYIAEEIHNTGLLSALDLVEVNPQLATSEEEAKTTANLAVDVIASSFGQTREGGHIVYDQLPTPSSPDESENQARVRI

[6] = molecular target: T3, Proteasome subunit beta (Trypanosoma cruzi) (UniProt O96673); test: Trypanosoma cruzi proteasome chymotrypsin-like activity (TcProtChymo) assay.; further: in the data most compounds retested in dose-response had high values; format: functional; details: 9.37 µM
T3 sequence (whole entry): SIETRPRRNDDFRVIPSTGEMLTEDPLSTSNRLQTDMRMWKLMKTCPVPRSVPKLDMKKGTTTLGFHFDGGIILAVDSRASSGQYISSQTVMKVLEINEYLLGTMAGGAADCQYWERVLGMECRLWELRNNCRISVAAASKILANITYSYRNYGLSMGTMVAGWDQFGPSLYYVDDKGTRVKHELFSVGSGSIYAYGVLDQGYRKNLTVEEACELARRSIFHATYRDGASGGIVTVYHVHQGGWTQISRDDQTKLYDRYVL

Homo sapiens = organism: Homo sapiens; test: To identify inhibition of the IFN signalling (Jak-Stat) pathway via expression of an eGFP reporter gene under the control of an IFN-stimulated response element (ISRE) containing MxA promoter.; format: functional; details: 30 µM
[7] = molecular target: T4, Tyrosyl-tRNA synthetase, putative (Trypanosoma cruzi (strain CL Brener)) (UniProt Q4DSP6); test: Trypanosoma cruzi tyrosyl tRNA synthetase (TcYRS) _High Tyrosine SOP; format: functional; details: 30 µM; further: in the data most compounds retested in dose-response had high values
T4 sequence (whole entry): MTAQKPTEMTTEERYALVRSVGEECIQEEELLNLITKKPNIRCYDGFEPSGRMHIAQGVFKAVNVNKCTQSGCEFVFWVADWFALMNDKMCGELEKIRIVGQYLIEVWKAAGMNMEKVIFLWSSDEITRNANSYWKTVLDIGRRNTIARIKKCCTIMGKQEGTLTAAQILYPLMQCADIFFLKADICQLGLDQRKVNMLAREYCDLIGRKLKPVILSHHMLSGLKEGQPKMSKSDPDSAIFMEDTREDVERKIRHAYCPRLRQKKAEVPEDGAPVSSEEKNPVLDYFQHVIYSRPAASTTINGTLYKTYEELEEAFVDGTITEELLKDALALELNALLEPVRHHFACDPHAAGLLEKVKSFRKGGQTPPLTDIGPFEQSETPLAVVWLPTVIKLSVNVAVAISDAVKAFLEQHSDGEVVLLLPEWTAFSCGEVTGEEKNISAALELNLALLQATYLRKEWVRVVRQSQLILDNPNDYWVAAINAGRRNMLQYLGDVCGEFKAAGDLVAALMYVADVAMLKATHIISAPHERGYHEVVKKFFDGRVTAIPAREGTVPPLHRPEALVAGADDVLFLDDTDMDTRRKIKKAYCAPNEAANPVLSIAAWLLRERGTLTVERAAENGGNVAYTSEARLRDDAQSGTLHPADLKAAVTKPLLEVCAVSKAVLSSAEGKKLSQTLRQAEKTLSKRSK

[8] = molecular target: T4, Tyrosyl-tRNA synthetase, putative (Trypanosoma cruzi (strain CL Brener)); test: Trypanosoma cruzi tyrosyl tRNA synthetase (TcYRS) SOP; format: functional; details: 30 µM
[9] = molecular target: Chromo domain-containing protein 1 (Saccharomyces cerevisiae (strain ATCC 204508 / S288c) (Baker's yeast)) (UniProt P32657); test: ScCHD-1 Enzyme Inhibition Assay; format: functional; details: 30 µM; further: in the data most compounds retested in dose-response had high values
Chain of Chromo domain-containing protein 1 (Saccharomyces cerevisiae (strain ATCC 204508 / S288c) (Baker's yeast)) (P32657 whole entry, the tested form may be a part): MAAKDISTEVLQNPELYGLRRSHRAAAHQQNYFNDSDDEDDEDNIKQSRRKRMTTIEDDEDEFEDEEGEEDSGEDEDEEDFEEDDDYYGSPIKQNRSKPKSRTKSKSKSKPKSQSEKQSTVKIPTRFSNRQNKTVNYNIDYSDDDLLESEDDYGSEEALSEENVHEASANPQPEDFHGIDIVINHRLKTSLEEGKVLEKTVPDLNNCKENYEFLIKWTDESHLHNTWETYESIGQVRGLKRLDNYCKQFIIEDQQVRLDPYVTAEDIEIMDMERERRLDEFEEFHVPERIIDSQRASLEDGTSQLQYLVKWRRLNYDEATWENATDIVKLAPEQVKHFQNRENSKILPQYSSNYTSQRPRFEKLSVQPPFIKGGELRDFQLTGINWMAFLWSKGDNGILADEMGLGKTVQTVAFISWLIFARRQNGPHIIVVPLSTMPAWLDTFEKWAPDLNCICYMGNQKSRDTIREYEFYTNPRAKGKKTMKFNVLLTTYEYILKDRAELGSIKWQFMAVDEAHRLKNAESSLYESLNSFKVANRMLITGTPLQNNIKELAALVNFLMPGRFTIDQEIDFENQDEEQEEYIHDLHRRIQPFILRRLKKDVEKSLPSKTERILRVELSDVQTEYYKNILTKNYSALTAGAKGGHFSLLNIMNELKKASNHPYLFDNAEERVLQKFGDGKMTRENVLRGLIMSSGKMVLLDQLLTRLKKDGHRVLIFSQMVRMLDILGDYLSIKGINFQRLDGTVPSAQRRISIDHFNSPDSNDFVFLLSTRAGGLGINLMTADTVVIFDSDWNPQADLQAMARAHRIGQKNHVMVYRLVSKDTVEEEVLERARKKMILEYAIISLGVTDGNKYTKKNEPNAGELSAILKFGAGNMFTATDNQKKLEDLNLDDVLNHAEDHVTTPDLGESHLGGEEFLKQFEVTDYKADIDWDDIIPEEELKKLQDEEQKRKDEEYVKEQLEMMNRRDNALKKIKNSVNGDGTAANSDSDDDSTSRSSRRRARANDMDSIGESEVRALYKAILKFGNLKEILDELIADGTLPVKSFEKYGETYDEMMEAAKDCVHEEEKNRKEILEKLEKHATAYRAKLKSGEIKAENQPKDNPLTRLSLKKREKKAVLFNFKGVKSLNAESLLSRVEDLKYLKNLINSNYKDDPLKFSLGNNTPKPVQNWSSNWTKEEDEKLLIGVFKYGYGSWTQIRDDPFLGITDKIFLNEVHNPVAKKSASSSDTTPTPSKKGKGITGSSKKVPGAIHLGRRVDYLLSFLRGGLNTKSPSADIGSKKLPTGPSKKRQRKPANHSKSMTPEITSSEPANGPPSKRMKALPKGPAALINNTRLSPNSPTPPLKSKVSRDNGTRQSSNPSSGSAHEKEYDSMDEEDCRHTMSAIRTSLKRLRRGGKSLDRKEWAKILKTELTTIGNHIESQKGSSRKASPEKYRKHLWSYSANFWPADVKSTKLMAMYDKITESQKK

Chain of Sialic acid-binding Ig-like lectin 9 (Homo sapiens) (Q9Y336 whole entry): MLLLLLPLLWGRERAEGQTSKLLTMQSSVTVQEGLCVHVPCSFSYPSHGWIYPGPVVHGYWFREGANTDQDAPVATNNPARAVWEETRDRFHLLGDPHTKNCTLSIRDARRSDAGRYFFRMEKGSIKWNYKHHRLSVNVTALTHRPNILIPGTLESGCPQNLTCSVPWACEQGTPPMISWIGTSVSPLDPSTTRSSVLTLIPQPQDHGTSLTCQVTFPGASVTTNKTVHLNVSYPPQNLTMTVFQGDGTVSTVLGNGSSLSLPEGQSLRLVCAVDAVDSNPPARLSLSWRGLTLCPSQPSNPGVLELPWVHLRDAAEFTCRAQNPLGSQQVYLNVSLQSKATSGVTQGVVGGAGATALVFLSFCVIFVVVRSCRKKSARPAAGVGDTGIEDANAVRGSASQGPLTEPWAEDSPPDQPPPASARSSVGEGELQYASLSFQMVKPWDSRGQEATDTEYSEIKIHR
Chain of Protein translocase subunit SecA (Escherichia coli (strain K12)) (P10408 whole entry): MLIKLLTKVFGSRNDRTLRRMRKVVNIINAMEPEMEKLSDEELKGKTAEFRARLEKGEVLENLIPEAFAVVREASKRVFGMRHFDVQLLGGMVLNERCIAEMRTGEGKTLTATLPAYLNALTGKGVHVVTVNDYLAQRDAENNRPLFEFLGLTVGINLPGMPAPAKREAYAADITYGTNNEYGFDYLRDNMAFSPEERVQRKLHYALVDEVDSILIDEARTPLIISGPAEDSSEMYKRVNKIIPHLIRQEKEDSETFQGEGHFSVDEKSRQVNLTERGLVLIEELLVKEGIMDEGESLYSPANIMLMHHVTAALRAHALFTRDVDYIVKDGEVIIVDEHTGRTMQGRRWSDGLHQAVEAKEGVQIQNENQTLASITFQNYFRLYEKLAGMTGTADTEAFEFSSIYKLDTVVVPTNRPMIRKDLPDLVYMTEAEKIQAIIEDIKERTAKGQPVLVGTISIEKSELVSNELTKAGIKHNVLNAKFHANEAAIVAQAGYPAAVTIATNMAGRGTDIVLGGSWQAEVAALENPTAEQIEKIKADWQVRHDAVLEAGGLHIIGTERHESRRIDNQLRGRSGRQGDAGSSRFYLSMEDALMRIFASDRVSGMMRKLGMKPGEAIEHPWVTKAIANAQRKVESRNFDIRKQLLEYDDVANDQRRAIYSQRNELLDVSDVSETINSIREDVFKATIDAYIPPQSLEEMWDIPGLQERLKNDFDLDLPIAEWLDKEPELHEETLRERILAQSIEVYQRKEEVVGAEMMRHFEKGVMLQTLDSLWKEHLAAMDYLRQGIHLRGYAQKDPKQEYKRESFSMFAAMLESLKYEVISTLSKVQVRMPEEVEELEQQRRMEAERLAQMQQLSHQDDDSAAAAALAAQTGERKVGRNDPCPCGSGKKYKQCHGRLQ

Compound | Percent Effect [1] [%] | Percent Effect [2] [%] | Percent Effect [3] [%] | Percent Effect [4] [%] | Percent Effect (Trypanosoma cruzi) [%] | Percent Effect [5] [%] | Percent Effect [6] [%] | Percent Effect (Homo sapiens) [%] | Percent Effect [7] [%] | Percent Effect [8] [%] | Percent Effect [9] [%]
O=C(c1cc(COc2ccc3c(c2)OCO3)[nH]n1)N1CCOCC1 | -8.28 | -2.74 | 9.08 | -1.9 | -4.37 | 0.798 | 7.45 | 6.61 | -3.12 | -3.7 | -5.41
Cc1ccc(CN2CCC3(CC2)OC(C(=O)N(C)C)c2ccccc23)o1 (stereo unspecified) | -0.000759 | 4 | -1.87 | -0.475 | -10.2 | -8.63 | 14.6 | 2.54 | 4.23 | 0 | -8.66
CC(C)n1ncc2cc(NC(=O)N3CCC(N4CCCC4)C3)cnc21 (stereo unspecified) | -1.2 | -5.41 | -12.5 | 7.73 | 4.74 | -5.73 | 12 | 3.87 | -7.92 | 23.2 | -5.17
CCn1cc(CNC2CC(=O)N(CCc3cccc(Cl)c3)C2)cn1 (stereo unspecified) | -5.27 | 8.22 | 1.5 | 35.6 | 0.397 | -3.99 | 8.65 | 2.71 | 2.08 | 8.64 | -4.3
Cc1c(C)n(Cc2ccncc2)c2nc3c(c(N)c12)CCCCC3 | -2.06 | 6.67 | 9.29 | 1.27 | 9.43 | -1.94 | 15.3 | 43.7 | 3.17 | 12.8 | -10.9
COCCN1C[C@@H]2CN(c3ncccn3)C[C@@H]2C1=O | -4.06 | 2.7 | 0.915 | -6.74 | -0.586 | -4.17 | 8.2 | -19.7 | 76.2 | -1.22 | 474
O=C(C1CC1)N1CCN(Cc2coc(-c3ccc(Cl)cc3)n2)CC1 | -5.03 | -7.79 | 1.6 | 13.9 | 8.8 | -1.42 | -3.38 | 43 | 3.88 | 0 | -5.59
Cc1cc(C(=O)N2CCCCC2C)ccc1NCCCO (stereo unspecified) | -2.03 | -2.6 | 3.91 | 5.61 | -3 | 0.712 | 4.73 | -4.27 | 3.88 | 7.32 | -0.238
COc1c(CNCc2cccc(CN(C)C)c2)c(C)nn1C | -7.85 | 10.8 | -5.13 | 6.33 | -2.17 | -4.01 | -0.36 | 13.9 | 4.43 | 6.17 | -5.81
COc1cc(CNCc2c(C(C)C)nn(C)c2N(C)C)ccn1 | -0.0523 | 15.8 | -8.02 | 2.55 | 1.13 | -3.06 | 14 | -9.51 | 4.41 | 4.88 | -6.52
Cc1cc(NC(=O)CN2CCOC(Cn3cccn3)C2)n(C)n1 (stereo unspecified) | -5.44 | 0 | 5.74 | -1.25 | 1.27 | -1.05 | -1.86 | 15.9 | 2.86 | 9.41 | -16.3
